# Measured values from article PMC8384837, “Expanding the binding specificity for RNA recognition by a PUF domain”.
# Experiments:
# Assay in all cases: yeast three-hybrid, YBZ-1, SC-Leu-His + 0.5 mM 3-AT, 4 days
# Conditions in all cases: tags: N-Gal4 AD-HA kept; label: inside an RPR1-promoter hybrid RNA with tandem MS2 sites; ssRNA
# PUM1 PUF domain R7-RRE = PUM1 PUF domain R7-RRE (Homo sapiens, UniProt Q14671 828-1176, S1079R;N1080R)
# In short: (§1)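 The interaction score is the logarithmic change in variant frequency from input to selection. It uses log2, with a pseudocount of 1 for absent variants, and frequencies came from PCR-amplified, Illumina-sequenced repeat regions. The libraries were Pumilio-1 PUF domains randomized at the three base-contacting residues per repeat, co-expressed with matching RNA elements in strain YBZ-1 (LexA–MS2 coat fusion, HIS3 reporter). Plating lasted four days on SC-Leu (input) or SC-Leu-His + 0.5 mM 3-AT (selection).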
# PUM1 PUF domain R5-KDR = PUM1 PUF domain R5-KDR (Homo sapiens, UniProt Q14671 828-1176, C1007K;R1008D;Q1011R)
# In short: as §1
# PUM1 PUF domain R5-KRL = PUM1 PUF domain R5-KRL (Homo sapiens, UniProt Q14671 828-1176, C1007K;Q1011L)
# In short: as §1
# PUM1 PUF domain R5-RMD = PUM1 PUF domain R5-RMD (Homo sapiens, UniProt Q14671 828-1176, C1007R;R1008M;Q1011D)
# In short: as §1
# PUM1 PUF domain R8-RFQ = PUM1 PUF domain R8-RFQ (Homo sapiens, UniProt Q14671 828-1176, N1122R;Y1123F)
# In short: as §1
sequence,measurement,setting,value
GGCUAGAACUAGUGGAUCCCCCGGCGCCCGGCGGCUCGAGCCCGGGUAAGUCUAAAUAGUCUGCAUGCCGCCGGGCGCCAUGCCUGCAGGUCGACUCUAGAAAACAUG,binding signal,PUM1 PUF domain R7-RRE,3.75 log2 enrichment (interaction score)
GGCUAGAACUAGUGGAUCCCCCGGCGCCCGGCGGCUCGAGCCCGGGUAAGUGUCAAUAGUCUGCAUGCCGCCGGGCGCCAUGCCUGCAGGUCGACUCUAGAAAACAUG,binding signal,PUM1 PUF domain R5-KDR,4.77 log2 enrichment (interaction score)
same,binding signal,PUM1 PUF domain R5-KRL,3.16 log2 enrichment (interaction score)
same,binding signal,PUM1 PUF domain R5-RMD,4.23 log2 enrichment (interaction score)
GGCUAGAACUAGUGGAUCCCCCGGCGCCCGGCGGCUCGAGCCCGGGUAAGCGUAAAUAGUCUGCAUGCCGCCGGGCGCCAUGCCUGCAGGUCGACUCUAGAAAACAUG,binding signal,PUM1 PUF domain R8-RFQ,5.63 log2 enrichment (interaction score)
